# Data from PubChem BioAssay AID1566 (Sanford-Burnham Center for Chemical Genomics, 2009).
# About 1,800 (0.62%) of roughly 290,000 compounds were called active. Only a selection was taken, and actives are over-represented in it overall. A number with no mark means an inactive call. Cut-off read from the data, not from the text of the source: active = inhibition above about 50%; inactive = the rest.
# Assay: NOD2 signaling inhibitors, cell-based, luminescence, uHTS, HEK293 (AID 1566)
# Details: HEK293 NOD2/NF-kB luciferase reporter, at 4 µM, active compounds read high
row,Structure (SMILES),inhibition
1,O=C1CCCN2N=C(SCC(=O)N3CCCCC3)SC2=N1,5.8%
2,CC(C)Cc1nc(N2CCN(C(=O)c3ccco3)CC2)c(C#N)c2c1CCC2,13.3%
3,CNC(=O)CN(c1cc([N+](=O)[O-])ccc1OC)S(C)(=O)=O,12.6%
4,O=S(=O)(Nc1cc(Sc2cccc3cccnc23)c(O)c2ccccc12)c1ccc(F)cc1,-2.1%
5,CCCc1nnc(NC(=O)CCC(=O)N2CCN(Cc3ccc(F)cc3)CC2)s1,-3.9%
6,CCOC(=O)C(=CNc1ccc(C#N)cc1)C(=O)OCC,8.2%
7,O=C(Nc1ccc(Cl)cc1)c1ccncc1,-5%
8,Cc1ccc(-c2noc(C3CCCN(C(=O)c4ccc(Cl)cc4)C3)n2)o1 (configuration not stated),-1.8%
9,CCOc1ccccc1C(=O)NC(C(=O)NCc1ccccc1OC)C(C)C (configuration not stated),2.5%
10,COCCCNC(=O)C1CC(=O)OC1c1ccc(OC)c(OC)c1 (configuration not stated),-13%
11,N#CC1=C(SCc2ccccc2)NC(=O)CC1c1cccc(O)c1 (configuration not stated),12.9%
12,CN1CCN(C(=O)/C=C/c2c(F)cccc2Cl)CC1,9.9%
13,Cc1ccc(S(=O)(=O)N(CC(=O)NCCSCc2ccco2)c2ccc(F)cc2)cc1,-2.2%
14,Cc1cc(C=C2C(=O)c3ccccc3C2=O)c(C)n1-c1ccc(Cl)cc1,19.2%
15,COc1cc(/C=N/N2CCN(Cc3ccc(C)cc3)CC2)cc(OC)c1O,2.5%
16,O=C1/C(=C/c2cccnc2)CC/C1=C\c1cccnc1,1.3%
17,O=C(O)c1ccccc1C(=O)c1ccc(Oc2ccccc2)cc1,-0.9%
18,COC(=O)c1ccc(NC(=O)c2cccc(N3C(=O)C4C5C=CC(C6CC56)C4C3=O)c2)cc1 (configuration not stated),58.5% (active)
19,CN1C/C(=C/c2cccnc2)C(=O)/C(=C/c2cccnc2)C1,10.1%
20,C=CCNC(=O)c1c(Cl)cccc1Cl,11.9%
21,Cc1ccc(C)c(N2CCN(CC(=O)Nc3ccc([N+](=O)[O-])cc3C(=O)Nc3ccccc3F)CC2)c1,-26.6%

row,Structure (SMILES),inhibition
1,COc1ccc(NC(=O)CCn2c(=O)c3cccn3c3ccccc32)c(OC)c1,38.3%
2,COc1ccc(OCC(=O)Nc2cc(-c3nn(C)c(=O)c4ccccc34)ccc2OC)cc1,46.6%
3,COc1ccc(NC(=O)c2ccc3c(c2)NC(=O)CS3)cc1S(=O)(=O)Nc1ccc(Br)cc1,3.4%
4,CC1CCCN(C(=O)c2nn(C)c3c2CSc2ccccc2-3)C1 (configuration not stated),8%
5,CC(C)CNC(=O)c1cccc(C(=O)NCC(C)C)c1,7.3%
6,COCCn1c(C)cc(C(=O)COC(=O)c2ccc[nH]c2=O)c1C,29.6%
7,COc1ccc(NC(C)=O)cc1S(=O)(=O)NC(Cc1ccccc1)C(=O)O (configuration not stated),-25.7%
8,O=C(COC(=O)/C(=C/c1cccs1)c1cccs1)NC(c1ccccc1)c1ccccc1,-12.9%
9,COc1ccc(-n2nc(C(=O)NCC(=O)N3CCN(Cc4ccccc4)CC3)c3ccccc3c2=O)cc1,-1.4%
10,CC1Cc2ccccc2N1S(=O)(=O)c1cccc(C(=O)OCC(=O)NC2CCS(=O)(=O)C2)c1 (configuration not stated),-8.8%
11,Cc1cnc(C(=O)Nc2ccc(N3CCOCC3)cc2)cn1,-3.6%
12,C#CC(=O)N(c1ccc(OC)cc1OC)C(C(=O)NC1CCCC1)c1cccs1 (configuration not stated),62% (active)
13,COc1ccc(-c2nnc3sc(C4CCCCC4)nn23)cc1OC,13.6%
14,COc1cccc(OCC(=O)Nc2ccncc2)c1,19.9%
15,Cc1nc(SCc2ccccc2)nc2c1CCC2,-57.5%
16,COc1ccc(-n2ncc3c(NC(C)C)ncnc32)cc1,13.8%
17,COc1cc(/C=N\n2cnnc2)ccc1OCC(=O)Nc1ccc(C)cc1,12.5%
18,O=C1CCN(C2CCN(Cc3nc(Cc4ccccc4F)no3)CC2)CCN1,5.8%
19,COC(=O)C(CO)NC(=O)C(C)NC(=O)CNC(=O)OCc1ccccc1 (configuration not stated),9%
20,Cc1ccc(S(=O)(=O)Cc2ccc(C(=O)N3CCN(c4cccc(C)c4C)CC3)o2)cc1,13.8%
21,COc1ccc(-c2ccc3ccccc3n2)cc1,-226%

row,Structure (SMILES),inhibition
1,CN(Cc1nc(Cc2ccccc2F)no1)Cc1cccc2ncccc12,19.2%
2,O=C(c1ccccc1)c1coc2c1C(=O)c1ccccc1C2=O,28.9%
3,COc1ccc(-c2cc(=O)oc3cc(OCC(=O)N4C[C@H]5C[C@@H](C4)c4cccc(=O)n4C5)ccc23)cc1,3.1%
4,Cn1c(Sc2ccccc2Cl)c(C=O)c2ccccc21,36.9%
5,Cc1ccc(SCCN2CCN(CC(C)C)CCC2=O)cc1,-18.4%
6,Cc1ccc(C)c(S(=O)(=O)N2CCCOC2CNC(=O)C(=O)NCc2ccncc2)c1 (configuration not stated),11.8%
7,O=C(CSc1ccc(-c2ccc(Cl)cc2)nn1)N1CCCc2ccccc21,-10.9%
8,CCN(CC)CCn1c(=S)[nH]c2ccc(Br)cc2c1=O,7.1%
9,Cn1nnc2cc(C(=O)NCc3ccc4c(c3)OCO4)ccc21,-37.1%
10,Cc1ccccc1Nc1ccc2nonc2c1[N+](=O)[O-],17.9%
11,Cc1ccc2c(c1)sc(-c1ccc(N(C)C)cc1)[n+]2C,51% (active)
12,O=S(=O)(Nc1nccs1)c1ccc(NCc2cc(Br)cc(Br)c2O)cc1,6.8%
13,CCOc1ccccc1NC(=O)CCc1nnc2ccc(N3CCC4(CC3)OCCO4)nn12,-11.6%
14,Cc1cc(C(=O)CSc2nncn2C)c(C)n1-c1ccccc1,-52.4%
15,CS(=O)(=O)N(CC(=O)Nc1cccc(Cl)c1)c1ccccc1Cl,-11.8%
16,CCSc1nc(-c2ccccc2)c(C#N)c(=O)[nH]1,20%
17,O=C(NN1CCOCC1)c1ccc(S(=O)(=O)N2CCCCC2)cc1,4.3%
18,COc1ccc(NC(=O)CS(=O)(=O)c2cn(CC(=O)N3CCCC3)c3ccccc23)c(OC)c1,-10.2%
19,Cc1ccc(C(=O)Nc2cnc3ccccc3c2)cc1,54.2% (active)
20,CCCc1cc(=O)n2nc(N3CCC(C(=O)N4CCN(c5cccc(OC)c5)CC4)CC3)sc2n1,40.5%
